Hit rate of the full screen: of about 1,200 compounds, about 210 (18%) were called active. Rule as the data show it: active = inhibition above about 30%; inactive = the rest. These entries were drawn from the full list.

The test in a line: HTRF signal interference by compounds, confirmation, artefact control for SUMOylation inhibitor project, biochemical, uHTS (AID 2069). Particulars: HTRF interference counterscreen, fluorescence, at 35 µM, hits give high values. In general terms: TR-FRET usually uses a lanthanide donor and a delayed reading to cut background.
On to `O=C(NN1C(=O)CSC1=S)C(=O)NN1C(=O)CSC1=S`, for which the inhibition (in general, the relative decrease from the control value, in per cent) is 32.4% (active). Under `NS(=O)(=O)c1ccc(-c2ccc(/C=C3\NC(=S)NC3=O)o2)cc1` stands -17.4% (inactive); under `O=C(O)c1cc(-c2ccco2)nn1-c1ccc(Cl)cc1`, 1.75% (inactive); under `OC(COc1ccccc1)CSc1ncn[nH]1` (centres undefined), 14.6% (inactive). In the case of `CCOC(=O)Cn1c2ccccc2c2nc3ccccc3nc21` it was 25.7% (inactive); in that of `Cc1[nH][nH]c(=O)c1C(c1ccc(-c2ccccc2C(=O)O)o1)c1c(C)[nH][nH]c1=O`, 9.65% (inactive). In the case of `COc1ccccc1/C=N/NC(=O)c1ccc(CN2C(=O)c3cccc4cccc2c34)cc1` it was 48.2% (active); in that of `CCN(CC)S(=O)(=O)c1cc(C)ccc1SC`, -1.75% (inactive). As to `Cc1ccc(/C=c2\sc3nc(-c4ccco4)nn3c2=O)o1`, the inhibition is -1.1% (inactive). In the case of `CC(=O)c1sc2nc(CSc3nnnn3-c3ccccc3)[nH]c(=O)c2c1C` it was 0.9% (inactive); in that of `COc1ccccc1-n1cnc2c(c1=O)c1nc3ccccc3nc1n2-c1ccc(C)c(C)c1`, 2% (inactive); in that of `Cc1ccc(NC(=O)CN2C(=O)S/C(=C/c3ccc(O)c([N+](=O)[O-])c3)C2=O)cc1C`, -1.6% (inactive). For `COc1ccc(C(=O)Nc2ccc(-c3nnn(CC(=O)N4CCN(C(=O)c5ccco5)CC4)n3)cc2)cc1`, the inhibition is 25.6% (inactive).

For `N=C1S/C(=C\c2ccc(O)cc2)C(=O)N1c1ccc(F)cc1`, the inhibition was 14.8% (inactive).

Turning to `Nc1c(N2CCCC2)cc(Cl)c2nonc12`, the inhibition was 22.4% (inactive). In the case of `CCOc1cccc2cc(-c3nnc(NCc4ccco4)s3)c(=O)oc12` it was 26.9% (inactive); in that of `COc1cccc(NC(=S)Nc2cccc3ccccc23)c1`, 2.35% (inactive); in that of `CN(CCO)c1nc(N)c2c(N)nc3c(c2c1C#N)CC(=O)N3C1CCCC1`, 43.9% (active). In the case of `Cn1cccc1/C=N/NC(=O)c1sc2cc(Cl)ccc2c1Cl`, the inhibition was 15% (inactive). In the case of `O=C(N/N=C/c1cc(Br)cc(Br)c1O)c1ccncc1` it was 12.4% (inactive); in that of `CC(=O)C1C(=O)C=C(c2ccco2)CC1c1ccccc1` (centres undefined), 0.4% (inactive); in that of `[O-]/C(=C(\C(=S)Nc1cccc2ccccc12)[n+]1cccc(CO)c1)c1ccc(Cl)s1`, -14.8% (inactive). Under `Cn1c2ccc(Cl)cc2c2nc3ccccc3nc21` stands 21.9% (inactive). Turning to `CCOc1ccc(S(=O)(=O)N2CCCC(C(=O)NCc3ccco3)C2)cc1` (centres undefined), the inhibition is -1.5% (inactive). In the case of `Cc1cc(/C=C2\C(=N)N3N=C(c4ccco4)SC3=NC2=O)c(C)n1Cc1ccccc1` it was 7.7% (inactive); in that of `Cc1ccc(S(=O)(=O)c2cc3c(=O)n4ccccc4nc3n(Cc3ccco3)c2=N)cc1`, -2.55% (inactive); in that of `O=C(Nc1ccc(Cl)c(Cl)c1)Nn1cnnc1`, 41.3% (active).

Take `Cc1c(C)c2cc(Cl)c(O)c(CN3CCN(C)CC3)c2oc1=O`: the inhibition is 30.6% (active). Under `CC1=C(C#N)C(=O)NC(=O)/C1=C\c1ccc(-c2ccc(C)cc2[N+](=O)[O-])o1` stands -1.55% (inactive); under `CCN(CC(=O)c1c(N)n(C)c(=O)n(C)c1=O)c1cccc2ccccc12`, 11.8% (inactive); under `CN(Cc1ccco1)C(=O)c1cc2c(s1)-c1ccc(Cl)cc1S(=O)(=O)C2`, -9.15% (inactive). In the case of `O=[N+]([O-])c1cccc(S(=O)(=O)Nc2nc3ccccc3nc2Nc2cccc(S(=O)(=O)N3CCCCC3)c2)c1` it was -17.1% (inactive). Take `Cc1cccc(S(=O)(=O)C(C#N)c2nc3ccccc3nc2N2CC(C)OC(C)C2)c1` (centres undefined): the inhibition was 9.45% (inactive). Under `COc1cc(=O)n(C)c2c(OCC3OC(C)(C)OC3(C)C)cccc12` (centres undefined) stands 2.3% (inactive). Under `O=C(Nc1cccc2nsnc12)c1ccc(-c2ccc(Br)cc2)o1` stands 22.6% (inactive); under `COCCCn1c(C(=O)N2CC(C)OC(C)C2)cc2c(=O)n3ccccc3nc21` (centres undefined), 46.4% (active).

Consider `O=C(c1cccn2c(=O)c3cc4ccccc4cc3nc12)N1CCN(c2ccccc2)CC1`, for which the inhibition was 7.35% (inactive).

For the compound `O=C(CSc1nnc(SCc2ccc(Cl)cc2)s1)N/N=C/c1c[nH]c2ccccc12`, the inhibition is 9.75% (inactive). Under `N#C/C(=C\c1ccc(O)c(O)c1)C(=O)Nc1cccc2ncccc12` stands 8.1% (inactive). In the case of `Cc1c(CC(=O)N2CCN(C(=O)C3COc4ccccc4O3)CC2)c(=O)oc2c(C)c(O)ccc12` (centres undefined) it was 66.6% (active); in that of `O=C(O)CSc1cc(C(=O)c2cc(F)ccc2O)cn2c(=O)c3c(-c4ccccc4)csc3nc12`, 28.9% (inactive). Under `O=Cc1cn(-c2ccccc2)nc1-c1cc2cc(O)ccc2oc1=O` stands 11.8% (inactive); under `COc1cc2cc(NC(C)=O)cc(NCc3ccccc3)c2cc1OC`, -19.9% (inactive). Take `CCOC(=O)CCc1c(C)c(C#N)c2[nH]c3ccccc3n2c1=O`: the inhibition is 2.5% (inactive).

Take `CC1=CC(C)(C)N2C(=O)C(=Nc3ccc(O)cc3)c3cccc1c32`: the inhibition is -3.6% (inactive). In the case of `COc1cc(NS(=O)(=O)c2ccc(NC(=S)NC(=O)/C=C/c3ccco3)cc2)ncn1` it was 25.8% (inactive); in that of `COc1ccc(CCn2c(N)c(C(=O)NCc3ccco3)c3nc4ccccc4nc32)cc1OC`, 1.65% (inactive). Turning to `COc1cccc2c(SCC(=O)N/N=C/c3ccc(O)cc3O)cc(C)nc12`, the inhibition was 15.7% (inactive). Regarding `COc1cccc(/C=N/NC(=O)C(=O)N/N=C/c2cccc(OC)c2O)c1O`, the inhibition is 48% (active). Under `O=C(CSc1nnc(SCc2ccccc2)s1)N/N=C/C=C\c1ccco1` stands 3.25% (inactive). In the case of `Cc1ccc(-c2[nH]ncc2/C=N/n2c(C)nc3ccccc3c2=O)cc1` it was -0.85% (inactive); in that of `O=[N+]([O-])c1c(NCc2ccccc2)cc(N2CCc3ccccc3C2)c2nonc12`, 0.75% (inactive). Under `COc1ccc(Cn2c(C)c(C)c(C#N)c2NC(=O)Nc2ccc(F)cc2)cc1` stands 1.75% (inactive).

Take `O=c1nc(Nc2ccc(Br)cc2)sc2ccc([N+](=O)[O-])cc12`: the inhibition is -4% (inactive). In the case of `COc1cc2c(cc1OC)-c1cc3ccc4c(c3c[n+]1CC2)OCO4` it was 24.4% (inactive); in that of `COc1cc2c(C#N)c(N3CCCCC3)nc(N)c2c(N)n1`, 25.2% (inactive); in that of `Cc1oc2c(c(C)cc3oc(=O)c(CC(=O)N[C@H](C(=O)O)C(C)C)c(C)c32)c1C`, 56.9% (active). Under `S=c1[nH]nc(-c2ccncc2)n1/N=C/c1ccccc1Cl` stands -1.75% (inactive); under `Cc1[nH]n(-c2ncc(-c3ccccc3)s2)c(=O)c1C(c1ccc(Cl)cc1)C(C#N)C#N` (centres undefined), -20.6% (inactive); under `S=c1[nH]nc(-c2cc(-c3ccccc3)n[nH]2)n1/N=C/c1ccc(Br)s1`, -6.25% (inactive). As to `CC1CCCCC1NC(=O)c1cc2c(=O)n3ccccc3nc2n1C` (centres undefined), the inhibition is 57.8% (active). Under `S=c1[nH]nc(-c2cc(-c3ccccc3)n[nH]2)n1/N=C/c1cccc(Cl)c1` stands -8.55% (inactive); under `COc1ccccc1C(=O)Nc1sc2c(c1C(=O)NCc1ccco1)CCCC2`, 33.8% (active); under `O=c1cc(CSc2nnnn2-c2ccccc2)nc(Nc2ccc(F)cc2)[nH]1`, 3.3% (inactive). Under `COc1cc(O)c(NC(C)=O)c2nonc12` stands 6.2% (inactive); under `N#CC1=C(SCC(=O)NC23CC4CC(CC(C4)C2)C3)NC(=O)C(C#N)C12CCCCC2` (centres undefined), 4.6% (inactive); under `Cc1ccc(C(=O)NC2(O)C(=O)c3ccccc3C2=O)cc1C`, 29.6% (inactive). In the case of `O=C(O)COc1ccccc1C(Nc1cccnc1)c1cc(Cl)c2cccnc2c1O` (centres undefined) it was 30.4% (active). As for `c1cc(Nc2ncnc3sc4c(c23)CCC4)ccn1`, the inhibition was 42.9% (active). Under `COc1ccc(-n2c(NC(=O)c3ccco3)c(C#N)c3nc4ccccc4nc32)cc1` stands 4.15% (inactive); under `CCCCn1c(NC(=O)c2ccccc2Cl)c(C#N)c2nc3ccccc3nc21`, 20.8% (inactive). In the case of `Cc1ccc(C(=O)N[C@H](C(=O)Nc2cc(Cl)cc(Cl)c2)C(C)C)cc1` it was 3.15% (inactive). Under `CN1C(=O)c2cccc3c(S(=O)(=O)NCc4ccco4)ccc1c23` stands 11.9% (inactive); under `Cn1cc2ccc(N)cc2n1`, 2.15% (inactive).

With `CN(C)CCNS(=O)(=O)c1ccc2c3c(cccc13)C(=O)N2`, the inhibition was 60.6% (active).

Regarding `Cc1ccc(N2CSC3=C(C#N)C(c4cccs4)CC(=O)N3C2)cc1` (centres undefined), the inhibition was -28.4% (inactive). For `Oc1cccc(C=Nc2cccc3ccccc23)c1O`, the inhibition was 8.55% (inactive). Under `CCn1c(NC(=O)c2ccccc2)nc2ccccc21` stands 1.3% (inactive). In the case of `Cc1ccc(NC(=O)Cn2nc(C(=O)Nc3ccc(C)cc3)ccc2=O)cc1` it was 4.7% (inactive); in that of `Cc1oc2c(c(C)cc3oc(=O)c(CC(=O)NCC(=O)NCC(=O)NCC(C)O)c(C)c32)c1C` (centres undefined), 47.8% (active).

`O=C(/C=C/c1ccco1)NC(=S)NNC(=O)c1ccco1`: the inhibition is -18.9% (inactive). Under `O=c1[nH]c(=S)[nH]c(O)c1N=Nc1ccc(-c2ccccc2)cc1[N+](=O)[O-]` stands 16.1% (inactive); under `Nc1ccc2oc(-c3cccs3)nc2c1`, 37.1% (active); under `Cn1c2ccccc2c(=O)n2c(=O)c3ccccc3cc12`, 8.7% (inactive). Take `N#Cc1c(N)n(CCNC(=O)c2ccccc2)c2nc3ccccc3nc12`: the inhibition was 19.1% (inactive). Under `Cn1c(C(=O)N2CCN(C(=O)c3ccco3)CC2)cc2c(=O)n3ccccc3nc21` stands 57.9% (active); under `O=C(O)c1cc2cccc(S(=O)(=O)N3CCOCC3)c2cc1O`, 49.6% (active); under `Cc1oc2c(c(C)cc3oc(=O)c(CC(=O)NCC(=O)NCC(=O)O)c(C)c32)c1C`, 52.3% (active).

Consider `CC(=O)Nc1ccc(NC2=C/C(=N/S(=O)(=O)c3cccs3)c3ccccc3C2=O)cc1`, for which the inhibition was -7.75% (inactive).

Values taken from PubChem BioAssay AID2069 (Sanford-Burnham Center for Chemical Genomics, 2009).
